# Measurements: paper PMC4336329 (PLoS ONE, 2015)
# In all, about 310,000 compounds went through this assay and about 2,200 (0.71%) showed an effect of 50% or more. The effect is printed as a negative number. The sample holds strong results, similar compounds and a random draw of the others, so the mix is not that of the screen.
# Target: human ether-à-go-go-related gene (hERG) potassium channel (human, UniProt Q12809)
# Experiment: primary screen, population patch clamp on CHO cells stably expressing hERG; higher = less effect of the substance
# human ether-à-go-go-related gene (hERG) potassium channel, sequence (Q12809 whole entry, looked up): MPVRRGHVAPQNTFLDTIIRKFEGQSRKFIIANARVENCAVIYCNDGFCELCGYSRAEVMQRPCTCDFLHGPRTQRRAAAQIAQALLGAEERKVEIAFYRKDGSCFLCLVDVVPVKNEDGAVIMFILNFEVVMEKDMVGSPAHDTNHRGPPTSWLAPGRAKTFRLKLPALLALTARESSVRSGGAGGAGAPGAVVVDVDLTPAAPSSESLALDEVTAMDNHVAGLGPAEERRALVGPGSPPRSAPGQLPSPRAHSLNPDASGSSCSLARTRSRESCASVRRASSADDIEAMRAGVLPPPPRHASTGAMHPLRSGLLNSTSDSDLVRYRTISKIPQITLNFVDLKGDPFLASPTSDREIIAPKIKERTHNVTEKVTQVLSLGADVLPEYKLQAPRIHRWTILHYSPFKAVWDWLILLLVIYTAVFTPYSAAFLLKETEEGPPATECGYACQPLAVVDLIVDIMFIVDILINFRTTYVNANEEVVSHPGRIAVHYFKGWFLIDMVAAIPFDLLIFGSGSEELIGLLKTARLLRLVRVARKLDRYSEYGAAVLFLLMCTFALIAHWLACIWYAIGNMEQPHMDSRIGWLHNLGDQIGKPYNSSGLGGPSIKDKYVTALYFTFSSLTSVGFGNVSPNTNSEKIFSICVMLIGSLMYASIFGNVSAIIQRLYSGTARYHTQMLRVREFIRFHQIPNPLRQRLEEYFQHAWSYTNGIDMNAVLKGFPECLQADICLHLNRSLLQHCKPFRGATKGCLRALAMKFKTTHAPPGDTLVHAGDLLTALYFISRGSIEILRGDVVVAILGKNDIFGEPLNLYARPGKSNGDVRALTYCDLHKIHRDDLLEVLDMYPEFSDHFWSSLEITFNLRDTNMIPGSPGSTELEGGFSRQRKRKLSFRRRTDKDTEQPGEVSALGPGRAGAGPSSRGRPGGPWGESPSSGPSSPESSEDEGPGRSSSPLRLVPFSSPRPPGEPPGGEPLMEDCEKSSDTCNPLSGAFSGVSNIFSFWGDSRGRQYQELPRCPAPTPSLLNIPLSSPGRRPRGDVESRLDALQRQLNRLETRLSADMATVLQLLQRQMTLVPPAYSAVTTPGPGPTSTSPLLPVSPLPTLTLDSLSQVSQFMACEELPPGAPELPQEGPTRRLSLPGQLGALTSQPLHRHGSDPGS
row,Structure (SMILES),"hERG current change (%, negative = inhibition) at 1uM"
1,Cl.c1ccc(CNc2nc(N3CCN(Cc4ccccc4)CC3)nc3ccccc23)cc1,10.4%
2,CN(C)c1ccc(/C=C(/NC(=O)c2ccccc2)C(=O)NCCCn2ccnc2)cc1,16.1%
3,CCCc1[nH]n(-c2nc3ccccc3s2)c(=O)c1C=NCC(C)C,6.14%
4,CN1C[C@@H]2C[C@@H](c3cccn3-c3nccs3)N3CCC[C@@]23C1=O,1.26%
5,CNC(=S)NNC(=O)c1ccccc1Br,15.2%
6,Cl.O=C(OCCN1CCOCC1)c1ccc2c(c1)OCCO2,8.19%
7,COC(=O)c1cc(S(=O)(=O)Nc2cccc(S(N)(=O)=O)c2)oc1C,8.79%
8,Cc1ccc(NC(=O)CCN2CCOCC2)cc1C,11.1%
9,Cc1nc2ccccc2c(=O)n1-c1ccc([N+](=O)[O-])cc1,11.2%
10,Cc1ccc(OCC(O)Cn2c(=N)n(CCN3CCOCC3)c3ccccc32)cc1.Cl (stereo not drawn),-9.7%
11,COc1ccc(O)c(/C=N/NC(=O)CN2CCS(=O)(=O)CC2)c1,15.5%
12,OC1(c2ccccc2)c2ccccc2-c2ncccc21 (stereo not drawn),5.63%
13,COCC(C)n1c(C)cc(C(=O)CN2c3cccc4cccc(c34)S2(=O)=O)c1C (stereo not drawn),7.82%
14,Clc1ccc(C[n+]2c(-c3ccccc3)cc(-c3ccccc3)cc2-c2ccccc2)cc1.[O-][Cl+3]([O-])([O-])[O-],-25.5%
15,Cc1ccccc1[C@]1(C)ON(c2ccccc2C(F)(F)F)C1=O,14.2%
16,c1cnc2ccc(C(c3nnnn3C3CCCCC3)N3CCCCC3)cc2c1 (stereo not drawn),1.89%
17,COc1ccc(C[C@@H]2CN3C(=NC[C@@H]3C)N2C[C@H](C)NC(=O)c2ccc(C)c(Br)c2)cc1,-56.4%
18,CCOC(=O)C1CCN(c2c(N3CCN(Cc4ccccc4)CC3)c(=O)c2=O)CC1,-66.6%
19,Cc1cccc2cc(C#N)c(NCCNC(=S)NCCCN3CCOCC3)nc12,4.84%

row,Structure (SMILES),"hERG current change (%, negative = inhibition) at 1uM"
1,O=C(NCCc1cccs1)C1CC(c2c(Cl)cccc2Cl)=NO1 (stereo not drawn),10.6%
2,COc1ccc(C(=O)Nc2cccc(-c3ccc4nncn4n3)c2)cc1,7.11%
3,CC(NS(=O)(=O)/C=C/c1ccccc1)C(=O)O (stereo not drawn),12.5%
4,COc1cccc(N2CCN(CC(=O)c3c(C)[nH]c4ccccc34)CC2)c1,-10.9%
5,CC1CCc2c(sc3nc(CN4CCN(S(=O)(=O)c5ccccc5[N+](=O)[O-])CC4)[nH]c(=O)c23)C1 (stereo not drawn),-0.366%
6,COCCCn1c(C(=O)N2CCOCC2)cc2c(=O)n3ccccc3nc21,3.13%
7,COc1ccc(C)cc1S(=O)(=O)N(C)CC(=O)N1CCC(C(N)=O)CC1,9.99%
8,CCC(=O)c1ccccc1OCCN1CCN(CC)CC1.O=C(O)C(=O)O,-2.43%
9,CCOC(=O)N1CCN(C(=O)/C(=C/c2cccs2)NC(=O)c2ccc(OC)c(OC)c2)CC1,-64.7%
10,Cn1cc([N+](=O)[O-])c(C(=O)NC2CCCCCC2)n1,15.5%
11,O=C(O)C(=O)O.c1ccc(Cc2ccc(OCCCNC3CCCC3)cc2)cc1,-3.05%
12,O=C(c1cc2ccccc2oc1=O)N(Cc1cccs1)Cc1ccccc1Cl,2.42%
13,COc1ccc(-c2cc(-c3cccs3)c(C#N)c(SCC(=O)NCc3ccccc3OC)n2)cc1,-3.19%
14,CC(=O)c1ccc(NC(=S)Nc2cccc(S(=O)(=O)Nc3c(C)n(C)n(-c4ccccc4)c3=O)c2)cc1,11.4%
15,Cl.O=C(NCCCn1ccnc1)c1ccc(N2CCCCCC2)c([N+](=O)[O-])c1,-51.6%
16,C(=N\n1cnnc1)/c1cccs1,5.5%
17,Cc1nc2cc3nc(C)sc3cc2s1,3.19%
18,Cc1ccc(C#CC[N+]2(CC#Cc3ccc(C)cc3)CCCCC2)cc1.[Br-],-51.8%
19,CCOc1ccc(CN2CCC(Cc3ccccc3)CC2)cc1,-76.8%

row,Structure (SMILES),"hERG current change (%, negative = inhibition) at 1uM"
1,O=C(NCc1ccc(Cl)cc1)C(=O)NCC1OCCN1C(=O)c1cccs1 (stereo not drawn),3.06%
2,COc1ccc(CC2(CO)CCN(Cc3cnn(C)c3C)CC2)cc1,6.81%
3,CCCCc1ccc(NC(=S)NN2CCOCC2)cc1,12.1%
4,CCCN1CCC(N(CCc2ccccc2)Cc2ccccc2)CC1,-73.2%
5,COc1cccc(NC(=O)C(NCC(C)(C)CN(C)C)c2ccccc2)c1.O=C(O)C(=O)O (stereo not drawn),-12.7%
6,O=C(Cc1ccc([N+](=O)[O-])cc1)NCc1ccccn1,12.5%
7,CCOc1ccc(NS(=O)(=O)c2ccc3ncsc3c2)cc1,12.1%
8,CC(=O)c1ccc(NC(=O)Cc2ccsc2)cc1,14.1%
9,O=C1CC2(CCN(C(=O)c3cccc(Cl)c3)CC2)Oc2ccccc21,-46.6%
10,CCN1CCN(c2cc(C)c3cc(NC(=S)NCCCOC)ccc3n2)CC1,12.1%
11,Cc1ccc(CN2CCN(Cc3ccc(C)s3)CC2CCO)cc1 (stereo not drawn),-67.3%
12,OC(COCc1ccco1)CN1CCN(C(c2ccccc2)c2ccccc2)CC1 (stereo not drawn),-79.1%
13,O=C(Nc1nc(-c2ccccn2)cs1)c1ccc(F)c(S(=O)(=O)N2CCOCC2)c1,5.44%
14,CCN(CC)CCn1c(=N)n(CC(O)COc2cccc(C)c2)c2ccccc21.Cl (stereo not drawn),-22.1%
15,O=C(Nc1ccc2c(c1)C(=O)OC2)c1ccc(Cl)cc1Cl,3.09%
16,C=CCN(CC=C)CCOc1ccccc1[N+](=O)[O-].O=C(O)C(=O)O,1.55%
17,COc1ccc(CCNC(=O)c2cc3c(=O)n4ccccc4nc3n(Cc3ccco3)c2=N)cc1OC,-74.3%
18,Cc1ccc(NC(=O)CN(C)C(=O)CSc2nc(C)cs2)cc1,3.7%
19,COc1ccc(-c2oc3cccnc3c2C#CC2(O)CCCCC2)cc1,6.61%
